Bioassay records: PubChem, National Center for Advancing Translational Sciences (NCATS)
An excerpt weighted towards active compounds, which were near 17% of everything screened.
ClpP mod: qHTS Assay for Activators of ClpP; ATP-dependent Clp protease proteolytic subunit (Bacillus subtilis (strain 168)), P80244; purified B. subtilis ClpP, FRET peptide cleavage, 20 min; Potency, µM (series often up to 57.5 µM); 340,000 compounds, 1.9% hits; active = well fitted falling curve with a large enough effect; inconclusive = small, poorly fitted or top-dose-only effect; inactive = no such curve, though single readings can be large or run the other way; also: the source files actives as falling curves though it sought activators and does not explain the sign; nearly all actives have a fitted effect of over 65% in size
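FRET quenching reversal measured ClpP activation: 10 microg/mL B. subtilis ClpP at pH 8 with the FRET-FV decapeptide, read at 430 nm after 320 nm excitation. The 20-min minus 0-min signal was scaled between DMSO/no-enzyme wells and ADEP (5.8 microM final).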
TDP1 inh: inhibitors of human tyrosyl-DNA phosphodiesterase TDP1 | Q9NUW8 | recombinant TDP1, AlphaScreen DNA substrate cleavage | Potency, µM (titrated, usually from 130 µM), usual class: inhibitors | 350,000 compounds, 0.28% hits; also: nearly all actives have a fitted effect of over 40% in size
Target sequence (Q9NUW8 whole entry, looked up): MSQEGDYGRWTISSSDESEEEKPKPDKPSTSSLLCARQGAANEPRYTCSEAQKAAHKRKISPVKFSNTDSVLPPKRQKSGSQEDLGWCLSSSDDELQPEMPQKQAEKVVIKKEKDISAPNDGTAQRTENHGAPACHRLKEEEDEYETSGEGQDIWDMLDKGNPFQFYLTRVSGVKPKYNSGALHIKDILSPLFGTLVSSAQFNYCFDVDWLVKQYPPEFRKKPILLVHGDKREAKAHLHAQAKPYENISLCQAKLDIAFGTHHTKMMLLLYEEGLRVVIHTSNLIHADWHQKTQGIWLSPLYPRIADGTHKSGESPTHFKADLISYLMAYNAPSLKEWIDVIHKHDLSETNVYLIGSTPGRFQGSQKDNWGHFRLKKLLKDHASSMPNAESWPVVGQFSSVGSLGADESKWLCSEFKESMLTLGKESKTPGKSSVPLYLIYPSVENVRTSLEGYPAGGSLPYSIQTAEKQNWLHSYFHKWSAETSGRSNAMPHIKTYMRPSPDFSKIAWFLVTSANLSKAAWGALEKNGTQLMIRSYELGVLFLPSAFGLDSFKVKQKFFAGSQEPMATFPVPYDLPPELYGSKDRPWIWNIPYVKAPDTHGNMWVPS
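Recombinant E. coli-expressed Tdp1 (1 nM) preincubated with compound 15 min at RT, then 5'-biotin/3'-phosphotyrosine-FITC DNA substrate (15 nM) added for 5 min. AlphaScreen beads (10 ug/ml) added, 10 min RT; tyrosine-FITC cleavage read as signal loss.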
DT40 TDP1 no CPT: qHTS for Inhibitors of human tyrosyl-DNA phosphodiesterase 1 (TDP1): qHTS in cells in absence of CPT; DT40 Tdp1-/- hTDP1 cells, no CPT, ATP luminescence, 48 h; Potency, µM (titrated, usually from 46.2 µM), hits mostly inhibitors; 420,000 compounds, 15% hits; also: nearly all actives have a fitted effect of over 55% in size
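Growth kinetics read by CellTiter-Glo luminescence after ≥48 hr at 37 °C. Cells: DT40 Tdp1-/- stably carrying human TDP1, 400 per well, compound exposure in the absence of CPT (DMSO vehicle).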
DT40 TDP1 CPT: DT40-hTDP1 cell growth loss with CPT | chicken DT40 Tdp1-/-;hTDP1 cells + 20 nM CPT, ATP luminescence, 48 h | Potency, µM (top dose mostly 46.2 µM), most hits filed as inhibitors | 420,000 compounds, 12% hits; also: nearly all actives have a fitted effect of over 55% in size
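Cell growth measured by CellTiter-Glo luminescence after a minimum 48 h, 37 C compound exposure with 20 nM CPT in Tdp1-knockout DT40 cells stably expressing hTDP1, seeded 400/well; qHTS titration format.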
A number is an active result; . = inactive; ? = inconclusive; / = no result given; [ ] = another dose, or the depositor's remark. Unless noted, calls follow the shape of the dose curve; as a rule, active = well fitted curve in the direction sought with a large enough effect; inconclusive = small, poorly fitted or top-dose-only effect, or another doubt; inactive = no such curve, though single readings can be large; an effect the other way counts as inactive or inconclusive.

SMILES	ClpP mod	TDP1 inh	DT40 TDP1 no CPT	DT40 TDP1 CPT
COc1ccc(NC(=O)c2oc3ccc(S(=O)(=O)N4CCCCC4)cc3c2C)cc1Cl	.	.	13µM	9.2µM
COc1cc(CNCc2cc3ccc(F)cc3nc2N2CCOCC2)cc(OC)c1OC	/	/	.	.[9.04 µM]
Cc1cccc(CCn2c(=O)c3ccccc3n(Cc3ccccc3C)c2=O)c1	.	.	16µM	15µM
O=C(NNc1ccccc1)/C(=C\c1cccnc1)NC(=O)c1ccccc1	.	/	.	.
c1ccc(-c2cnc(CSc3nnc4ccccn34)o2)cc1	.	.	.	.
CCCCNC(=O)c1ccc2c(c1)N=C(CC)c1ccccc1S2	.	.	4.6µM	4.1µM
CCc1ccc(-n2c(C)cc(/C=N/NC(=O)c3ccncc3)c2C)cc1	.	.	?	13µM
COC(=O)c1c(NC(=O)c2ccc(C)o2)sc2c1CCCCC2	32µM	/	?	?
O=C(COC(=O)/C=C/c1ccc([N+](=O)[O-])cc1)NNC(=O)c1ccccc1	.	.	.	.
CCN(CC)c1cc(C)c2cc(NC(=O)c3ccccc3F)ccc2n1	.	/	29.1µM	20.6µM
NC(=O)CC(NC(=O)Cc1ccc(Cl)cc1)c1ccc(NCCOc2ccccc2)c([N+](=O)[O-])c1 (stereo unspecified)	.	/	.	.
CC1CN(N=Cc2ccc([N+](=O)[O-])o2)C(=N)O1 (stereo unspecified)	/	/	18µM	21µM
COC(=O)C1=C(c2ccccc2)c2ccccc2S(=O)(=O)N1CC(=O)Nc1cccc(C(C)=O)c1	.	.	?	.
CCC(=O)N1CCc2cc(S(=O)(=O)NC(CC(C)C)C(=O)Nc3cc(C)ccc3OC)ccc21 (stereo unspecified)	.	.	?	18.4µM
CC(C)(C)NC(=O)C12CCC(C)(c3nc4ccccc4nc31)C2(C)C (stereo unspecified)	.	.	22µM	11µM
CCCCCCCCN1C(=O)[C@H](CC(=O)NCC2CCCCC2)C[C@@]2(C(=O)OCC)CCC=C12	.	/	18.4µM	16.4µM
OCC1(Cc2ccc(Cl)cc2)CCN(Cc2ccccc2F)CC1	.	.	?	?
O=C(CNC(=O)c1cccs1)Nc1ccncc1	.	/	.	.
CC(=O)N1c2ccccc2CCc2ccc([N+](=O)[O-])cc21	.	.	.	.
COc1ccc2cc(C(C)C(=O)OC(C)C)ccc2c1 (stereo unspecified)	.	79µM	.	.
Cc1ncoc1C(=O)N1CCCC(C(=O)Nc2cccc(-c3ccc(F)cc3)c2)C1 (stereo unspecified)	.	.	18.4µM	?
N#Cc1c(C#N)c(-c2ccccc2)n(-c2ccccc2)c1N	28.2µM	.	11.6µM	14.6µM
CC(=O)Nc1ccc(Nc2ncnc3sc4c(c23)CCCC4)cc1	.	.	?	?
COc1ccc(N2CCN(C(=O)COC(=O)[C@@H](NC(=O)c3c(F)cccc3F)C(C)C)CC2)cc1	.	/	.	.
COc1cc(CN2CCN(Cc3ccc(SC)cc3)CC2)cc(OC)c1O	/	.	.	.
SMILES	ClpP mod	TDP1 inh	DT40 TDP1 no CPT	DT40 TDP1 CPT
Cc1ccc(NC(=O)CSc2nc(NS(=O)(=O)c3ccccc3)cc(=O)[nH]2)cc1	.	28µM	.	.
CC(C)=CCC[C@H](C)C[C@@H]1CC2=C(C(=O)OC(C)(C)O2)[C@@H](c2ccc(F)cc2)O1	.	/	16µM	?
COc1cc2c(cc1OC)CN(CC(=O)Nc1cccc([N+](=O)[O-])c1)CC2	.	/	16.4µM	?
Cc1csc2cc(-c3cccc([N+](=O)[O-])c3)c(-c3cccc([N+](=O)[O-])c3)c[n+]12	.	.	.	.
NC(=O)C1CCN(c2nc(-c3ccccc3-c3ccccc3)cs2)CC1	/	.	/	/
COc1ccc(C2NC(=S)N3C(c4ccc(OC)c(OC)c4)NC(=S)N23)cc1OC (stereo unspecified)	/	/	0.0094µM	0.006µM
CCN(CC)C(=O)c1[nH]cnc1C(=O)Nc1ccc(OC)cc1	.	.	.	.
CC1(C(=O)NS(=O)(=O)c2ccc3c(c2)CCO3)CCN1C(=O)C1(c2ccc(Cl)cc2)CCC1 (stereo unspecified)	.	/	.	?
CN(C)c1ccc(C(=O)C=Cc2ccc([N+](=O)[O-])cc2)cc1	.	/	?	.
O=C(Nc1cccc(Cl)c1)C1CCN(S(=O)(=O)Cc2ccccc2)CC1	.	.	?	.
O=C(CCc1cccc(Cl)c1)N1CCCC(Nc2ccccc2)C1 (stereo unspecified)	.	.	?	?
CC(C)Cn1c(=O)c(CCC(=O)Nc2ccc(N3CCOCC3)cc2)nc2cc(Cl)ccc21	.	.	.	.
COc1cc(OC)cc(-c2oc3cccnc3c2C#CCCO)c1	.	/	?	?
COc1cc(CNc2ccc(S(N)(=O)=O)cc2)ccc1OCc1ccccc1F	.	/	?	18.4µM
O=C(NC1CCCc2c1cnn2-c1ccccc1F)c1ccccn1 (stereo unspecified)	.	.	?	?
CCCN(Cc1cc2cccc(C)c2[nH]c1=O)C(=O)c1cccc(Cl)c1	?	.	?	?
O=C(Cn1ccc2cc(S(=O)(=O)N3CCCCCC3)ccc21)NCCc1ccccc1Cl	.	.	?	?
CC(=O)c1ccc(NC(=O)CSc2nc(=O)n3cccc(C)c3n2)cc1	.	/	.	.
O=C(Nc1ccc2nc(SCCOc3ccccc3)sc2c1)c1ccccc1F	.	.	?	?
O=C(NCCC(=O)N1CCC2(CC1)NCCc1[nH]cnc12)c1ccc(F)c(F)c1	.	.	.	.
COc1cccc(N(C(=O)c2snc(C(N)=O)c2N)C(C(=O)NCC2CCCO2)c2cccs2)c1 (stereo unspecified)	/	.	16.4µM	?
CCOc1ccc(Nc2nc3cc(Cl)c(Cl)cc3nc2-n2nc(C)cc2C)cc1	.	.	.	.
COc1ccccc1-c1ccc(SCc2ccccc2)nn1	/	.	21µM	?
Cc1cc(C)c(NC(=O)C(C)n2c(=O)c(C(F)(F)F)nc3ccccc32)c(C)c1 (stereo unspecified)	.	.	?	?
COC(=O)[C@@H]1Cc2c([nH]c3ccccc23)C(C)(C)N1C(=O)CCl	/	/	23µM	18µM
SMILES	ClpP mod	TDP1 inh	DT40 TDP1 no CPT	DT40 TDP1 CPT
C/C(=N\NC(=O)CCc1c[nH]c2ccccc12)c1cccc([N+](=O)[O-])c1	/	.	?	?
CCCS(=O)(=O)c1c(S(=O)(=O)CCC)c2cc(CC)ccn2c1C(=O)c1ccc(Cl)cc1	.	/	.	14.6µM
Oc1cccc(Nc2nc(N3CCOCC3)nc(N3CCOCC3)n2)c1	.	/	8.2µM	5.17µM
O=c1c2sc3ccccc3c2n(Cc2cccc(Cl)c2)c(=O)n1Cc1ccc(F)cc1	.	.	6.51µM	10.3µM
O=S(=O)(NC1CCCCC1)c1cccc(-c2nnc(-c3ccccc3)o2)c1	.	.	15µM	?
COc1ccc(NC(=O)c2c(NC(=O)CCC(=O)O)sc3c2CCCCC3)cc1	.	.	.	.
O=C(Cc1cccs1)N=Nc1c(O)[nH]c2ccc(Br)cc12	/	.	?	26µM
COc1cccc(NC(=O)c2nn(-c3ccc(C)cc3)c(=O)n(C)c2=O)c1	.	.	15µM	?
CSc1nc2ccccc2n1CC(=O)Nc1ccccc1	.	.	18µM	5.2µM
